# Assay outcomes (PubChem)
# This is a sample that favours compounds with a hit; in the whole collection about 17% have one here.
# TGFb inhibitor – blocks TGF-b signaling. HepG2 CAGA-GFP TGF-b/SMAD3 reporter, GFP fluorescence, 18 h; TGF-beta stimulated, 500 pg/mL final. Potency, µM (titrated, usually from 46.1 µM), without a hit: at the highest dose activity, negative = inhibition, usual class: inhibitors. 410,000 tested, 1.2% active; further: on the % scale 0 is the no-effect control and ±100 the full control effect; nearly all actives have a fitted effect of over 65% in size
#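 TGF-beta reporter screen: HEPG2 CAGA-GFP, 1% FBS, 500 pg/mL TGF-beta final, 18 h; per-cell GFP summed per well; curves fitted and categorized by class.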
# ATXN2 expr inh – inhibitors of ATXN2 expression | HEK-293 ATXN2-luciferase reporter, luminescence, 24 h | Potency, µM (series often up to 57 µM), for the others: at the top dose activity change, negative = inhibition, most hits filed as inhibitors | 360,000 tested, 0.72% active; further: on the % scale 0 is the no-effect control and ±100 the full control effect; nearly all actives have a fitted effect of over 55% in size
#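 qHTS (up to 57 uM final) was run with 24 h compound exposure of reporter cells at 37 °C. Each well was multiplexed: SteadyGlo luminescence measured ATXN2-luciferase expression after a fluorogenic Gly-Phe-AFC viability readout (25 uM final).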
# DT40 TDP1 no CPT – qHTS for Inhibitors of human tyrosyl-DNA phosphodiesterase 1 (TDP1): qHTS in cells in absence of CPT; DT40 Tdp1-/- hTDP1 cells, no CPT, ATP luminescence, 48 h; 420,000 tested, 15% active; Potency, µM (series often up to 46.2 µM), for inactives: at the highest dose activity change, negative = growth inhibition, actives largely listed as inhibitors; AID 686978, 2013; further: on the % scale 0 is the no-effect control and ±100 the full control effect; nearly all actives have a fitted effect of over 55% in size
#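 Seeded 400 DT40-hTDP1 cells/well (vehicle DMSO, no 20 nM CPT); pinned compounds; ≥48 hr at 37 °C; CellTiter-Glo luminescence as viability measure.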
# DT40 TDP1 CPT – DT40-hTDP1 cell growth loss with CPT; chicken DT40 Tdp1-/-;hTDP1 cells + 20 nM CPT, ATP luminescence, 48 h; Potency, µM (series often up to 46.2 µM), without a hit: at the top dose activity change, negative = growth inhibition, actives largely listed as inhibitors; 420,000 tested, 12% active; AID 686979; further: on the % scale 0 is the no-effect control and ±100 the full control effect; nearly all actives have a fitted effect of over 55% in size
#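 Cell growth measured by CellTiter-Glo luminescence after a minimum 48 h, 37 C compound exposure with 20 nM CPT in Tdp1-knockout DT40 cells stably expressing hTDP1, seeded 400/well; qHTS titration format.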
# ATXN viability – cell viability loss in ATXN counter-screen | S2 cells (HEK-293 line with an ATXN2-luciferase reporter) viability, CellTiter-Fluor protease fluorescence, 24 h | Potency, µM (top dose mostly 56.7 µM), usual class: cytotoxic | 400,000 tested, 0.49% active; further: nearly all actives have a fitted effect of over 40% in size
# HepG2 tox – counter-screen for TGF-b inhibitors: cytotoxicity in HepG2 cells; Potency, µM (doses to about 46.1 µM), for inactives: at the top dose activity change, negative = cytotoxicity, hits mostly cytotoxic; HepG2 CAGA-GFP viability, ATP luminescence, 18 h; 410,000 tested, 0.76% active
#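 HepG2 CAGA-GFP cells (1000/well, DMEM with 1% FBS) received compound, then TGF-beta at 500 pg/mL final, and were incubated 18 hours at 37 degrees C. Viability was read by CellTiter-Glo luminescence. Media-only wells were set as complete cell-killing and DMSO as no toxicity.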
# * = called active by the depositor; i = inactive; ? = inconclusive; · = not tested or not shown; ! = a repeat was not active; [ ] = remark or other dose. The call rests on the fitted dose curve; in most records, active means well fitted curve in the direction sought with a large enough effect; inconclusive means small, poorly fitted or top-dose-only effect, or another doubt; inactive means no such curve, though single readings can be large; an effect the other way counts as inactive or inconclusive. Potency means the concentration at half of the fitted maximal effect.
SMILES,TGFb inhibitor,ATXN2 expr inh,DT40 TDP1 no CPT,DT40 TDP1 CPT,ATXN viability,HepG2 tox
Cc1cccc(C)c1NC(=O)C1C(c2ccc3c(c2)OCO3)=Nc2ccccc2N1C(=O)c1ccccn1 (stereo unspecified),·,·,20.6µM*,?,·,·
CC(C)C1C(=O)N(Cc2cn(CCC3OCCO3)nn2)CCS(=O)(=O)N1Cc1ccc(-c2ccccc2)cc1 (stereo unspecified),?,-38.4%,?,?,?,-21.9%
CN(CC(=O)Nc1ccccc1Cl)C(=O)CSc1nnc(N)s1,-1.6%,4.1%,-3.6%,-8.7%,i,-1.3%
COc1cccc(C(NC(C)=O)c2nc(-c3cccc(C#N)c3)cs2)c1 (stereo unspecified),20.5%,-0.5%,?,29.1µM*,i,-5.0%
O=C(Nc1cccc(NC(=O)c2c(F)cccc2F)n1)c1c(F)cccc1F,-13.3%,-14.4%,?,-8.6%,i,-10.3%
CSc1ccc(C(O)c2ncc(-c3ccccc3Cl)[nH]2)cc1 (stereo unspecified),22.7%,10.0%,-27.4%,?,i,-0.2%
COc1ccc(C(C(=O)NC2CCCCC2)n2c(=O)c(-c3ccco3)nc3ccccc32)cc1 (stereo unspecified),·,·,25.9µM*,?,·,·
Brc1ccc(CSc2nnc3ccccn23)cc1,-0.1%,29.3%,16.6%,-5.6%,i,-6.0%
Nc1ccc(-c2nc3ccc(-c4nc5ccccc5o4)cc3[nH]2)cc1,0.6%,36.4%,8.2µM*,14.6µM*,i,-25.4%
CCOC(=O)N1CCN(C(=O)c2ccc(Cn3c(=S)[nH]c4cc(OCC)c(OCC)cc4c3=O)cc2)CC1,-16.9%,-19.7%,9.2µM*,10.3µM*,i,6.2%
O=C(Nc1cc(Cl)cc(Cl)c1)C(c1ccccc1)N1CCCCC1 (stereo unspecified),-2.9%,-7.4%,?,20.6µM*,i,3.4%
O=C1NC[C@@H](CCCCN2CCN(CCc3ccc(O)cc3)C(=O)C2=O)N(CCc2ccc(O)cc2)C1=O,·,-6.7%,-14.0%,-1.4%,i,·
Cc1ccc(C(C)C)c(OCCNC(=O)c2cncc(Br)c2)c1,?,-22.1%,?,?,i,-40.7%
Cc1ccc(Cl)c2sc(N3CCN(C(=O)c4ccco4)CC3)nc12,?,-22.3%,16.4µM*,?,i,-16.7%
COc1cc(NC(=O)c2ccccc2)c(OC)cc1NC(=O)Cc1ccc(C)cc1,-12.7%,-12.6%,-23.8%,-6.5%,i,-36.6%
COc1ccccc1-c1c(C)nn2c(N3CCC(C(N)=O)CC3)cc(C)nc12,-19.7%,-4.7%,-14.1%,-4.4%,i,-0.9%
C=CCn1c(=O)c2c3c(sc2n2c(Nc4ccccc4)nnc12)CCCC3,?,0.3%,10µM*,8.91µM*,i,-17.1%
Cc1cc(C(=O)NNC(=O)c2cccs2)c(C)o1,-17.4%,4.3%,2.0%,7.8%,i,-1.7%
Cc1ccc(C)c2[nH]c(=O)c(C(c3nnnn3C(C)(C)C)N3CC=C(c4ccc(F)cc4)CC3)cc12 (stereo unspecified),-6.4%,-2.2%,16.4µM*,?,i,-9.5%
N#CC1(NC(=O)CN2C(=O)NC(c3ccccc3)(c3ccccc3)C2=O)CCCC1,5.6%,2.4%,0.0%,4.6%,i,3.3%
C=CCc1cccc(/C=N/NC(=O)CCC(=O)Nc2ccc(F)cc2)c1O,?,3.55µM*,8.2µM*,9.2µM*,i,-16.4%
COc1ccc(CC(=O)N(Cc2ccccc2)c2ccc(C)cc2)cc1S(=O)(=O)N1CCOCC1,2.6%,1.2%,16.4µM*,18.4µM*,i,17.7%
COc1ccc(-n2ncc3c2CC(C)(C)CC3NC(=O)c2ocnc2C)cc1 (stereo unspecified),-3.3%,10.8%,-12.9%,?,i,-2.3%
CCn1c(=O)c2sccc2n2c(CCC(=O)N3CCN(c4ccccc4OC)CC3)nnc12,0.8%,-2.3%,-23.7%,-20.0%,i,-1.1%
Nc1ncnc2c1ncn2[C@@H]1O[C@H](C(=O)N2CCN(c3ccc(Cl)cn3)CC2)[C@@H](O)[C@H]1O,0.5%,3.6%,20.6µM*,-25.6%,i,-5.9%
SMILES,TGFb inhibitor,ATXN2 expr inh,DT40 TDP1 no CPT,DT40 TDP1 CPT,ATXN viability,HepG2 tox
COc1ccc(-c2cc(C)no2)cc1S(=O)(=O)N1CCN(c2cccc(C)c2)C(C)C1 (stereo unspecified),?,·,23.1µM*,16.4µM*,i,9.0%
Cn1c(-c2ccccc2O)cc2ccccc21,0.0%,-8.8%,18.4µM*,?,i,-39.0%
OC[C@H]1O[C@@H](c2nc3ccc(-c4nc(-c5ccc(Br)cc5)no4)cc3[nH]2)C[C@@H]1O,7.2%,-48.9%,16.4µM*,16.4µM*,?,-28.7%
CCN1CCN(C(=O)c2sc3ncnc(NCC4CCCO4)c3c2C)CC1 (stereo unspecified),·,·,-14.6%,-1.8%,i,·
O=C(Nc1ccccc1)[C@@H]1CC=C[C@@H]2CCN(C3CC3)C(=O)[C@@H]21,1.0%,·,-6.4%,-22.6%,·,3.5%
CC(C)(Cc1ccc(O)cc1)NC(=O)CC(=O)N/N=C/c1ccc(Cl)cc1,-26.2%,-34.3%,18.4µM*,?,i,-13.0%
O=c1c2ccccc2n(Cc2ccccc2Cl)c(=O)n1CCc1ccccc1,6.4%,11.5%,?,?,i,-24.4%
CCC(C)[C@H](NS(=O)(=O)c1ccc(C)cc1)C(=O)N1CCC(C(=O)N[C@H](C(=O)O)c2ccccc2)CC1 (stereo partly specified),1.0%,1.5%,-0.6%,1.3%,i,-2.6%
O=CC1=C(N2CCOCC2)/C(=C/c2ccc(Cl)cc2)CC1,-21.7%,-33.2%,20.6µM*,?,i,-25.1%
CCOC(=O)N1CCN(C(=O)c2ccc3c(=O)n(Cc4ccccc4)c(=S)[nH]c3c2)CC1,1.6%,-8.1%,0.1%,-15.9%,i,-19.6%
COc1ccc(C(=O)NNC(=S)NC(=O)/C=C/c2cccs2)cc1,2.5%,-14.4%,?,?,i,-3.4%
COc1ccc(S(=O)(=O)Nc2cc3c4c(c2)CCC(=O)N4CCC3)cc1C,?,1.9%,?,16.4µM*,i,-34.9%
Cc1nc2ccccc2c2ncccc12,-1.5%,-8.4%,0.5%,-0.5%,i,-8.7%
